In PubChem BioAssay (NCI) one finds growth data, which are given here for 40 compounds.

This is part of a sample that, as a whole, favours compounds with a hit. Of some 83,000 tested, about 20% had one in any assay.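 The endpoint reported here, percent growth, reads 100 for growth as untreated, 0 for no net growth and -100 for all cells dead.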 Activity calls are given as the source filed them.

The test deals with HOP-62 NSCLC. Briefly: NCI-60 one-dose screen, 48 h (100 = growth as untreated, 0 = no growth, -100 = all killed). The settings on record: 10 µM unless noted. As to the method:
Growth inhibition of the HOP-62 human Non-Small Cell Lung tumor cell line is measured as a screen for anti-cancer activity. Cells are grown in 96 well plates and exposed to the test compound for 48 hours. Compounds are tested at a single concentration, which is 10^-5 M for most compounds. The reported endpoint is percent growth (GI% or GIPRCNT), where numbers from 0 - 100% represent growth inhibition, and numbers from -100% - 0 represent cell death. For example, a value of 40 represents 60% growth inhibition. A value of 0 means no net growth occurred over the course of the experiment. A value of -40 indicates 40% of cells at the beginning of the experiment died by the end of the experiment. A value of -100 means all cells are dead at the end of the experiment.
NCI-60 Human Tumor Cell Lines Screen was performed using the standard one-dose NCI protocol, which is described in more detail at https://dtp.cancer.gov/discovery_development/nci-60/default.htm.
Compounds with GIPRCNT values below 10 were considered active. Activity score was based on GIPRCNT using the following formula: […]
Score is 0 for GIPRCNT values of 100 or above, 50 for GIPRCNT values of 0, and 100 for GIPRCNT values of -100.
As for `COc1cc2c(cc1-c1c(C)noc1C)ncc1nc(C3CCOCC3)n([C@H](C)COC(F)F)c12`, the growth was 35.2% (inactive). The figure for `Cc1nc(Nc2ccc(F)c(Cl)c2)sc1C(=O)O` is 27.3% (inactive); for `Cc1ccc(NC(=O)C2CCC(CN3CCN(C)CC3)CC2)cc1Nc1nccc(-c2cccnc2)n1` (stereo not given) it is 105% (inactive). On to `O=C1c2cc3c(cc2-c2c1c1ccc(Cl)cc1c(=O)n2CCCN1CCOCC1)OCO3`, for which the growth was 26.2% (inactive). The figure for `CN1CCN(CCCOc2cccc3nc(Nc4ccc(Cl)c(F)c4)ccc23)CC1` is 61% (inactive); for `COc1ccc(-c2nc3ccc(-c4nc5ccc(N6CCN(C)CC6)cc5[nH]4)cc3[nH]2)cc1OC` it is 76.9% (inactive); for `CC(C)(C)N1CCC1CN` (stereo not given) it is 108% (inactive). Regarding `O=C(N=Nc1c(O)[nH]c2ccc(Br)cc12)c1cc(-c2ccccc2)on1`, the growth was 102% (inactive). As to `O=C1Nc2c(ccc(Cl)c2Cl)/C1=C\c1ccc(C(F)(F)F)cc1`, the growth was 87.3% (inactive). In the case of `O=c1cc(CSc2nnc(-c3ccc(F)cc3)o2)c2ccc3ccccc3c2o1` it was 75.4% (inactive).

For `CSc1nc(NCc2ccccc2)c(C#N)c(-c2cccc([N+](=O)[O-])c2)n1`, the growth was 89.2% (inactive). The figure for `C=CCSSc1ncnc2c1ncn2C1OC(CO)C(O)C1O` (stereo not given) is 19.8% (inactive). Regarding `O=C1c2c(O)cc(O)cc2-c2c(-c3ccc(O)cc3)oc3cc(O)cc1c23`, the growth is 22.1% (inactive). The figure for `C=C1C(=O)O[C@H]2[C@H]1CC/C(COC(=O)NCCc1ccc(OC)c(OC)c1)=C\CC[C@@]1(C)O[C@@H]21` is 92.7% (inactive). In the case of `CC(O)CN(CC(C)O)c1ccc2c(c1)Cc1cc([N+](=O)[O-])ccc1-2` (stereo not given), the growth was 102% (inactive). As for `COc1ccc(NC(=O)c2ccc(/C=C/C(=O)c3ncc[nH]3)cc2)cc1`, the growth was 79.1% (inactive). For the compound `CN(Cc1cc(Cl)cc(Cl)c1O)Cc1cc(Cl)cc(Cl)c1O`, the growth was 54.6% (inactive). In the case of `Fc1ccc2[nH]cc(SSc3c[nH]c4ccc(F)cc34)c2c1` it was 31.7% (inactive). The figure for `O=C(N/N=C/c1c[nH]c2ccccc12)c1cc(-c2ccccc2)on1` is 98.8% (inactive). As for `Cc1nn(-c2cc(=O)[nH]c3ccccc23)c(N)c1C#N`, the growth is 100% (inactive). For `COc1ccc(CCNc2nc3c(c(=O)n(Cc4ccc(Br)cc4)c(=O)n3C)n2C)cc1OC`, the growth is 113% (inactive).

`CC(=O)c1cc(C(=O)c2ccc3c(c2)Sc2ccccc2N3)n2ccccc12`: the growth was 21.8% (inactive).

Regarding `CC1=C(O)C(=O)C(C(C#N)(C#N)C(C#N)C#N)C1` (stereo not given), the growth is 108% (inactive). For `O=C1c2cccc3cccc(c23)C(=O)N1CCCCCN1CCN(CCCCCOc2ccc(-c3nc4ccc(N5CCOCC5)cc4[nH]3)cc2)CC1`, the growth is 97.4% (inactive). `C=CC(=O)Nc1cccc(-c2nc(SC)nc(Nc3ccccc3OC)c2C#N)c1`: the growth was 37.9% (inactive).

For `CCOC(=O)c1c(C)oc2ncnc(N3CCN(C(=O)COc4ccc(SC)cc4)CC3)c12`, the growth was 86.4% (inactive). In the case of `C=CC(COC(c1ccccc1)(c1ccccc1)c1ccccc1)N(CC)CC` (stereo not given) it was 61.8% (inactive). In the case of `CCOC(=O)c1c(C)oc2ncnc(N3CCN(C(=S)Nc4ccccc4)CC3)c12` it was 87.2% (inactive). For `O=C1/C(=C/c2ccccc2O)N=C2SCCCN12`, the growth was 88.4% (inactive). The figure for `N#Cc1c(-c2ccc(Cl)cc2)nc(N=Nc2c(O)[nH]c3ccc(Cl)cc23)nc1N1CCOCC1` is 96.3% (inactive). In the case of `CSc1nc2c(c(=O)[nH]1)C1(C(=O)Nc3ccccc31)c1c(nc(SC)[nH]c1=O)N2` it was 113% (inactive). As for `CC(C)C1=C[C@@]23CC[C@@H]4[C@](C)(CCC[C@@]4(C)C(=O)N4CCCNCC4)[C@H]2C[C@@H]1[C@H]1C(=O)CCC(=O)[C@H]13`, the growth is 97.3% (inactive). In the case of `Cc1ccc(NC(=O)/C=C/c2ccccc2)c(C(N)=O)c1` it was 88.2% (inactive); in that of `COc1ccc2c(c1)CC/C(=C\c1cncc(Br)c1)C2=O`, 90% (inactive). In the case of `CCCc1cc(=O)n2c(C(=O)Nc3cccc(C(=O)OCC)c3)c(C(=O)Nc3ccc(F)cc3)sc2n1` it was 36.6% [30 µM] (inactive). `COc1cc(-c2nn(-c3ccc(C(=O)O)cc3)cc2C(=O)O)ccc1O`: the growth was 61.6% (inactive).

On to `COc1ccc(-c2nn(-c3ccc(Cl)cc3)cc2-c2nc3ccccc3[nH]2)cc1`, for which the growth is 113% (inactive). With `CCN(CC)c1ccc2c(c1)Oc1nc(N)c(C#N)c(N)c1C2Sc1ccc(SC)cc1` (stereo not given), the growth is -25.3% (active). The figure for `CCCn1c(=O)[nH]c(N)c([C@H]2c3ccccc3Oc3[nH]c(=O)n(CCC)c(=O)c32)c1=O` is 90.8% (inactive); for `OCCNc1nccc(N2CCN(c3ccnc4cc(Cl)ccc34)CC2)n1` it is 56.3% (inactive).
